The record followed here is ChEMBL document CHEMBL1961873, “Compounds: GSK PKIS; Assays: Nanosyn kinase panel” (2012).

The target of assay [1] is T1, Serine/threonine-protein kinase TBK1 (Homo sapiens) (UniProt Q9UHD2).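 Further: values are mean inhibition of TBK1, screened as part of the GSK published kinase inhibitor set.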
T1 sequence (whole entry): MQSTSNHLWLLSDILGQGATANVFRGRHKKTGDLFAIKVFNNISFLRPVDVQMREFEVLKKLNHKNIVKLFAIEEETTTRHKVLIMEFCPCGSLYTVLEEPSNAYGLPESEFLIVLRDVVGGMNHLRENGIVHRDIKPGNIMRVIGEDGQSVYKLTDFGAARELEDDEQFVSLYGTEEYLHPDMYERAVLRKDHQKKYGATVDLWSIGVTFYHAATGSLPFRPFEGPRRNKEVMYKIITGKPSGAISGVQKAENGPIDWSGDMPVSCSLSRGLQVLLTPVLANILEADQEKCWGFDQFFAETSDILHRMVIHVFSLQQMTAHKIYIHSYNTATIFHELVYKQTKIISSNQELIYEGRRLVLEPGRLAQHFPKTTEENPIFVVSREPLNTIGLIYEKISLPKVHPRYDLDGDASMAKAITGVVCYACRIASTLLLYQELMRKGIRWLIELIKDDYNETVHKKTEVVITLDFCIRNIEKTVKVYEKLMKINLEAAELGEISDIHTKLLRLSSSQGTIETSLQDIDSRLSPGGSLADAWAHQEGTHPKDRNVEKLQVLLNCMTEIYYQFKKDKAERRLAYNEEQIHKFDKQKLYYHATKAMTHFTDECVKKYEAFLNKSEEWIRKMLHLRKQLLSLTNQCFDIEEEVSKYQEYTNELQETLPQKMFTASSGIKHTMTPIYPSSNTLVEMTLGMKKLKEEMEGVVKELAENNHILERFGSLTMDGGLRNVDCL
Conditions: at 1 µM.

Assay [2] has as its target T2, Testis-specific serine/threonine-protein kinase 1 (Homo sapiens) (UniProt Q9BXA7).
T2 sequence (whole entry): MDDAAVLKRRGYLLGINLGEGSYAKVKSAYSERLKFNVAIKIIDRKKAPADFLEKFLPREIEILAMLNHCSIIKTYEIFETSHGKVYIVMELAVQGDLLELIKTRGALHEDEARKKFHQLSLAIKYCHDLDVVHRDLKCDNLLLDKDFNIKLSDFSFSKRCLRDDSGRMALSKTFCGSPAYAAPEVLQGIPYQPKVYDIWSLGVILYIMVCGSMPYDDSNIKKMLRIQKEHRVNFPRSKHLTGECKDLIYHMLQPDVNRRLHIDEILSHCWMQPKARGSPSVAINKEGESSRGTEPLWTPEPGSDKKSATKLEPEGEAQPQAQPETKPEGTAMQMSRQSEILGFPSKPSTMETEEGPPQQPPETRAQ
The conditions noted are these: at 0.1 µM.

The target of assay [3] is T2, Testis-specific serine/threonine-protein kinase 1 (Homo sapiens). The conditions noted are these: at 1 µM.
Assay [4] concerns the target T3, Testis-specific serine/threonine-protein kinase 2 (Homo sapiens) (UniProt Q96PF2).
T3 sequence (whole entry): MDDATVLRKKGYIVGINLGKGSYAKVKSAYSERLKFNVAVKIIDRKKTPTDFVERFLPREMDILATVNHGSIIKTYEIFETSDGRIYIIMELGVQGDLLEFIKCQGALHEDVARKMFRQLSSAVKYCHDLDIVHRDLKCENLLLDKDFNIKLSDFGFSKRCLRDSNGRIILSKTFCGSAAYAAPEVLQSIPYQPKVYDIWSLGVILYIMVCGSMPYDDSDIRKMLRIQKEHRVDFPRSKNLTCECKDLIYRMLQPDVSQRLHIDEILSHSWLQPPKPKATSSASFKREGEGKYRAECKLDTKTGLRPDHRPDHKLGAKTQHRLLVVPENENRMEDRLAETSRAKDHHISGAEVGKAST
The conditions noted are these: at 0.1 µM.

Assay [5] deals with T3, Testis-specific serine/threonine-protein kinase 2 (Homo sapiens). Conditions: at 1 µM.
Assay [6] addresses Casein kinase I isoform alpha (Homo sapiens) (UniProt P48729). The conditions noted are these: at 0.1 µM.
Assay [7] has the same target. Conditions: at 1 µM.
Assay [8] has as its target Casein kinase I isoform gamma-1 (Homo sapiens) (UniProt Q9HCP0). Conditions: at 0.1 µM.
Assay [9] has the same target. Conditions: at 1 µM.
For assay [10], the target named is Casein kinase I isoform gamma-2 (Homo sapiens) (UniProt P78368). The conditions noted are these: at 0.1 µM.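 Further: values are mean inhibition figures reported as part of the GSK PKIS dataset.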
Casein kinase I isoform gamma-2 (Homo sapiens), sequence (P78368 whole entry, looked up, canonical isoform): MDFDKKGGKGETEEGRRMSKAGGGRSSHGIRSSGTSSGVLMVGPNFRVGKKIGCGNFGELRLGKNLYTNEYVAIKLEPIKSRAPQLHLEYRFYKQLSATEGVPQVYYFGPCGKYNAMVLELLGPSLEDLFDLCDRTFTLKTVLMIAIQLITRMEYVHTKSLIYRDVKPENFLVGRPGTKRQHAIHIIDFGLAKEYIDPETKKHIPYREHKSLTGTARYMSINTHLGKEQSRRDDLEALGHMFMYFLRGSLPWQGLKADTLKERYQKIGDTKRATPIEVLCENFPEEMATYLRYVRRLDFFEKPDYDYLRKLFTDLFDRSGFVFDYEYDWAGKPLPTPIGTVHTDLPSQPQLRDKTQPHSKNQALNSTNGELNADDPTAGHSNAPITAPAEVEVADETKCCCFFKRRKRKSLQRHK

Casein kinase I isoform gamma-1 (Homo sapiens), sequence (Q9HCP0 whole entry, looked up, canonical isoform): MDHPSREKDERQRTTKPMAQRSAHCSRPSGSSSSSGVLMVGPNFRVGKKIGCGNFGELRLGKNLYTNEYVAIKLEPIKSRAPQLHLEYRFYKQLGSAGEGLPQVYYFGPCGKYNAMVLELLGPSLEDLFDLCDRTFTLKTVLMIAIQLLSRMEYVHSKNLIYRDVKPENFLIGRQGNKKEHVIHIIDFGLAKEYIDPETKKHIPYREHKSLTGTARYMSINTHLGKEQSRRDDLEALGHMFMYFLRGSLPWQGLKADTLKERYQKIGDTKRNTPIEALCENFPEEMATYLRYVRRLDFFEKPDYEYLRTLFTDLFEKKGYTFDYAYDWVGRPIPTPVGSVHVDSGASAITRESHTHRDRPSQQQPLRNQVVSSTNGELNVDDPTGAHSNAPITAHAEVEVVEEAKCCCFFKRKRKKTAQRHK
Casein kinase I isoform alpha (Homo sapiens), sequence (P48729 2-337 limits assumed): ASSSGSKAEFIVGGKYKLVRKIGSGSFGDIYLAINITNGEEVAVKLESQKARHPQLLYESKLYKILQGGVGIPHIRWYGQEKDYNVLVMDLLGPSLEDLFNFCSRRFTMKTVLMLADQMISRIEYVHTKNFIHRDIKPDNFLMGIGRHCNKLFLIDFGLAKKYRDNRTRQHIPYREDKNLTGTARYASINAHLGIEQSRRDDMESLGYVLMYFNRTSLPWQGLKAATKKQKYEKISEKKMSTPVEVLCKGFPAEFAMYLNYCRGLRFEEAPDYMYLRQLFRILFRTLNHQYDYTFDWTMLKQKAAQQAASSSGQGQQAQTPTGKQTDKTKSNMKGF

Regarding `Nc1ncnc2occ(-c3ccc(NC(=O)Nc4cccc(C(F)(F)F)c4)cc3)c12`, the inhibition in [1] amounted to 4.59%; in assay [2] it was 4.54%; in assay [3], 4.9%; in assay [4], 1.47%; in assay [5], 2.55%; in assay [6], 3.35%. The inhibition in [7] stood at 5.6%; in [8], 5.08%; in assay [9] it was 10.1%; in assay [10] it was 4.03%.
In the case of `Cc1cc(O)cc(C)c1/C=C/c1cncc(-c2nn[nH]n2)c1`, the inhibition in [1] was found to be 5.41%; in assay [2], 2.79%; in assay [3], 2.61%; in [4], 1.18%; in [5], 0.73%; in assay [6], 7.75%. The inhibition in [7] was 10.6%; in assay [8], 1.82%; in assay [9], 3.8%; in assay [10] it was 0.59%.
`COc1cccc(-n2ncc3c(N/N=C/c4cccc(F)c4)ncnc32)c1`: the inhibition was 5.66% in [1]; 2.14% in assay [2]; 2.06% in assay [3]; 0.63% in [4]; 0.82% in assay [5]; 2.35% in assay [6]. In addition, the inhibition in [7] is 2.18%; in [8] it was -1.45%; in [9] it was -0.75%; in [10] it was -1.9%.
Regarding `CS(=O)(=O)CCNCc1ccc(-c2ccc3ncnc(Nc4ccc(OCc5cccc(F)c5)c(C(F)(F)F)c4)c3c2)o1`, the inhibition came out at 4.04% in [1]; 4.81% in assay [2]; 5.61% in assay [3]; 2.88% in assay [4]; 3.87% in assay [5]; 1.94% in assay [6]. The inhibition is 2.33% in assay [7], 3.11% in assay [8], 4.58% in assay [9] and 2.69% in [10].
As for `O=C1NC(=O)C(c2ccccc2Cl)=C1Nc1cccc(O)c1`, the inhibition was 6.91% in assay [1]; 1.56% in assay [2]; 1.53% in [3]; 1.05% in [4]; -1.27% in [5]; 4.13% in assay [6]. For the same compound, the inhibition worked out at 2.81% in assay [7], 2.54% in assay [8], 3.11% in assay [9] and 1.14% in assay [10].
On to `CN1CCC(C(=O)Nc2n[nH]c3nnc(-c4ccccc4)cc23)CC1`, for which the inhibition in assay [1] is 3.05%; in assay [2] it was 5.87%; in assay [3] it was 6.95%; in assay [4], 3.85%; in assay [5], 6.08%; in assay [6] it was 2.13%. Further, the inhibition in assay [7] is 4%; in assay [8], 5.08%; in [9] it was 5.43%; in assay [10] it was 3.51%.
As for `CCCN1CCC(Oc2cc(Nc3nc(Nc4cccc(F)c4C(N)=O)c4cc[nH]c4n3)c(OC)cc2Cl)CC1`, the inhibition in assay [1] is 2.35%; in [2], 21.3%; in [3], 57.3%; in [4], 7.49%; in assay [5] it was 26.8%; in assay [6], 0.93%. Moreover, the inhibition in assay [7] is 12.1%; in assay [8], -0.95%; in assay [9] it was 8.29%; in assay [10], -0.58%.
With `Cc1ccc(C(=O)NC2CCCCC2)cc1-c1ccc(C(=O)NCC2CC2)cc1`, the inhibition in [1] is 3.86%; in assay [2] it was 1.44%; in assay [3] it was -1.51%; in assay [4], -0.17%; in [5], -1.47%; in assay [6] it was 4.32%. The inhibition is 3.89% in assay [7], 1.72% in assay [8], 2.66% in assay [9] and 0.35% in assay [10].
For `COc1ccc2cc(-c3c(-c4ccncc4)nc(-c4ccc([S+](C)[O-])cc4)n3C)ccc2c1` (stereo not given), the inhibition in [1] is 3.63%; in assay [2], 3.26%; in [3] it was 1.1%; in assay [4], -0.32%; in assay [5] it was -0.74%; in assay [6] it was 1.18%. Moreover, the inhibition in assay [7] is 3.66%; in assay [8], 3.32%; in [9], 2.97%; in assay [10] it was 2%.
For the compound `O=C1NC(=O)C(N2CCc3ccccc32)=C1c1ccc(Cl)cc1`, the inhibition came out at 5.62% in [1]; 3.65% in assay [2]; 2.94% in assay [3]; 1.38% in assay [4]; 0.39% in assay [5]; 4.4% in [6]. For the same compound, the inhibition amounted to 5.22% in assay [7], 4.48% in [8], 5.14% in assay [9] and 2.83% in assay [10].
With `COC(=O)Nc1nc2cc(Oc3ccc(NC(=O)Nc4cccc(C(=O)O)c4)cc3)ccc2[nH]1`, the inhibition in assay [1] turned out to be 2.42%; in [2] it was 0.41%; in [3], 0.96%; in [4], 0.4%; in [5], 0.93%; in assay [6], 2.25%. Moreover, the inhibition in assay [7] is 0.72%; in assay [8], -2.42%; in assay [9], -2.13%; in assay [10], -2.21%.
Regarding `CCN1CCC(CC(=O)Nc2n[nH]c3nc(-c4cccs4)c(Br)cc23)CC1`, the inhibition in [1] was 1.1%; in assay [2] it was -1.56%; in assay [3], -1.9%; in assay [4], -1.62%; in [5], -1.24%; in assay [6], 0.63%. In addition, the inhibition in assay [7] is -0.71%; in assay [8], -2.56%; in [9] it was -1.74%; in assay [10] it was -1.74%.
As to `O=C1Nc2ccc(C(=O)c3ccco3)cc2C1=Cc1cc(Cl)c(O)c(Cl)c1`, the inhibition is 40.7% in assay [1]; 1.18% in assay [2]; 3.77% in assay [3]; 1.82% in assay [4]; 1.41% in [5]; -0.89% in assay [6]. Also, the inhibition in [7] is 5.16%; in assay [8] it was 2.49%; in assay [9], 4.24%; in [10], 1.66%.
For `CCn1c(-c2nonc2N)nc2c(N3CCCC3)nccc21`, the inhibition in assay [1] was 2.54%; in [2], 0.01%; in assay [3], -0.07%; in assay [4], -0.87%; in assay [5], 0.44%; in assay [6], -0.35%. Also, the inhibition in assay [7] is 0.23%; in [8] it was -0.72%; in [9] it was -0.83%; in assay [10], -0.88%.
For `CS(=O)(=O)CCNCc1ccc(-c2ccc3ncnc(Nc4ccc(OCc5ccccc5)c(Cl)c4)c3c2)o1`, the inhibition in [1] is 2.91%; in [2], 2.07%; in assay [3], 1.74%; in [4] it was -0.14%; in assay [5], 0.89%; in [6], -0.43%. For the same compound, the inhibition is 0.15% in assay [7], 1.35% in [8], 0.05% in assay [9] and -0.08% in assay [10].
With `CS(=O)(=O)CCN(CC#N)Cc1ccc(-c2ccc3ncnc(Nc4ccc(OCc5cccc(F)c5)c(Cl)c4)c3c2)o1`, the inhibition in [1] stood at 1.61%; in assay [2] it was 1.37%; in [3], 1.5%; in assay [4], 0.63%; in assay [5], 1.39%; in assay [6], 1%. Also, the inhibition was 2.88% in assay [7], -2.14% in [8], -3.1% in assay [9] and -1.98% in [10].
`COc1ccc(-c2ccncc2)cc1C(N)=O`: the inhibition in [1] was determined as 2.44%; in [2] it was 5.12%; in assay [3], 3.57%; in assay [4], 3.23%; in assay [5] it was 1.75%; in assay [6] it was 4.33%. The inhibition in assay [7] was determined as 10.2%; in [8], 3.94%; in assay [9] it was 4.04%; in assay [10], 3.53%.

The term inhibition denotes the drop in the measured response relative to a control, in per cent.
